Measurements as given in PubChem BioAssay AID588753 (Vanderbilt Specialized Chemistry Center, 2011).
Calls of active or inactive are those of the source. How the calls were made is not given here.

Assay: PubChem AID 588753
Settings: Ricerca radioligand binding panel, % inhibition, at 10 µM, stronger effect = higher value

Molecule `C[C@@H](NC(=O)c1ccc(C#Cc2cccc(F)c2)cn1)C(C)(C)O` has an inhibition (L-type Ca channel DHP site) of 22%, an inhibition (NMDA phencyclidine site) of 25% and an inhibition (adenosine A2a binding) of 12%. The inhibition (adrenergic alpha1A binding) was 18%, the inhibition was 8% (inactive) and the inhibition (dopamine transporter binding) was 8%. The inhibition (hERG binding) was -2%, the inhibition (leukotriene CysLT1 binding) was 17% and the inhibition (norepinephrine transporter binding) was 9%. It also gave an inhibition (purinergic P2XY binding) of 24%, an inhibition (serotonin 5-HT2B binding) of 36% and an inhibition (serotonin transporter binding) of 6%. For the same molecule, the inhibition (sigma 1 binding) was 31%.
